Experimental data as given in PubChem BioAssay AID624354 (Sanford-Burnham Center for Chemical Genomics, 2012).
Among all 360,000 compounds or so, about 3,800 (1.1%) were called active. The full list was thinned out, with actives kept by preference. Values without a mark were called inactive.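 How the source made its calls: active means compounds causing at least 50% loss of cell viability in the single-dose screen, relative to plate controls; inactive means the rest.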

Assay: TRAIL-exposed caspase-8 expressing cell killing – NB7+C8 cells, ATPlite luminescence, TRAIL sensitizer project, primary screen (AID 624354)
Conditions: at 10 µM, hits give high values
Work on `C=CC(COCc1ccccc1)N(CC(=O)OC)S(=O)(=O)c1cc(Br)ccc1OC` (centres undefined) yielded an inhibition (viability loss, TRAIL sensitization) of 2.56%. `CCCCC(=O)Nc1ccc2c(c1)C(=O)NC2=O` showed an inhibition (viability loss, TRAIL sensitization) of 8.86%. With `COc1ccc(N2c3ccccc3CN(Cc3ccccc3)[C@@H](C)[C@H]2Cc2ccc(-c3ccccc3)cc2)cc1` the inhibition (viability loss, TRAIL sensitization) was -5.86%. In the case of `CCn1cc(CNC(=O)c2cc([N+](=O)[O-])c(C)c([N+](=O)[O-])c2)cn1`, the inhibition (viability loss, TRAIL sensitization) is reported as 24.5%. In the case of `O=C(C(=O)N1CCC(c2ccccc2)CC1)c1ccccc1`, the inhibition (viability loss, TRAIL sensitization) is reported as -9.02%. With `O=C(NCc1ccccn1)[C@@H]1CCCN1C(=O)[C@@H]1CCCN1C(=O)c1ccccc1` the inhibition (viability loss, TRAIL sensitization) was -14%. For `CCOc1cc(/C=C(/C#N)c2ccc(Cl)cc2)cc(Cl)c1OCC(=O)O`, the inhibition (viability loss, TRAIL sensitization) was 11.5%. `O=C(COc1ccc2c(C(F)(F)F)cc(=O)oc2c1)Nc1ccc2c(c1)OCCO2` showed an inhibition (viability loss, TRAIL sensitization) of -2.58%. With `CCOc1ccc2nc(C(=O)N3CCCC(C)C3)sc2c1` (centres undefined) the inhibition (viability loss, TRAIL sensitization) was 31.9%. In the case of `CCn1cc(C(=O)NCC(=O)NC(C)(C)CO)c(=O)c2cc3c(cc21)OCO3`, the inhibition (viability loss, TRAIL sensitization) is reported as -16.5%. Molecule `CNc1nc(SC)nc(N(C#N)CC(=O)OC)n1` has an inhibition (viability loss, TRAIL sensitization) of -0.928%. `CCCNC(=S)N1CCC(NC(=O)C23CC4CC(CC(C4)C2)C3)CC1` gave an inhibition (viability loss, TRAIL sensitization) of 26.6%. `COc1cc(OC)cc(-c2nc(=S)n3ccsc3n2)c1` gave an inhibition (viability loss, TRAIL sensitization) of -7%. For `CCCCC(O)(CCCC)C(=O)NN(C(=O)CCl)c1ccccc1`, the inhibition (viability loss, TRAIL sensitization) was 82.8% (active). For `Cc1cccc(NC(=O)c2nc(S(=O)(=O)Cc3ccccc3)ncc2Cl)c1`, the inhibition (viability loss, TRAIL sensitization) was 86.5% (active). For `COC(=O)c1c(NC(=O)COc2ccc(Cl)cc2Cl)sc2c1CC(C)(C)NC2(C)C`, the inhibition (viability loss, TRAIL sensitization) was 92.1% (active). For `CC(=O)Nc1cccc(C(=O)OCC(=O)c2ccc3c(c2)OCO3)c1`, the inhibition (viability loss, TRAIL sensitization) was 61.4% (active). Work on `Cc1ccc(CN2CC(N3CCC(Cc4ccccc4)CC3)CS2(=O)=O)cc1` (centres undefined) yielded an inhibition (viability loss, TRAIL sensitization) of -13.4%. With `O=C(OC12CC3CC(CC(C3)C1)C2)c1ccc(NCc2cc(O)ccc2O)cc1` the inhibition (viability loss, TRAIL sensitization) was 86.4% (active). Molecule `Cc1ccccc1CN1C(=O)CSCC1(C)C(=O)Nc1c(C)cccc1C` (centres undefined) has an inhibition (viability loss, TRAIL sensitization) of -13%. `O=CNc1cc(-c2ccc(C(=O)N3CCOCC3)cc2)cn2c(-c3ccc(F)cc3)cnc12` showed an inhibition (viability loss, TRAIL sensitization) of 19.1%. `CCOc1ccc(NC(=O)CCCCCN2C(=O)[C@@H]3Cc4ccccc4CN3C2=O)cc1` showed an inhibition (viability loss, TRAIL sensitization) of 9.4%. With `CCc1ccc(-c2cc3c(=O)n(CC(=O)NCCCN4CCN(Cc5ccccc5)CC4)nc(C)n3n2)cc1` the inhibition (viability loss, TRAIL sensitization) was 57.1% (active). Work on `COc1ccc(C2=Nc3ccccc3NC(=O)C2N(C(=O)c2cc3ccccc3[nH]2)c2ccccc2)cc1` (centres undefined) yielded an inhibition (viability loss, TRAIL sensitization) of -7.09%. Work on `COC(=O)c1cc(NS(=O)(=O)c2ccc3c(c2)c(=O)n(C)c(=O)n3C)cc(C(=O)OC)c1` yielded an inhibition (viability loss, TRAIL sensitization) of 15.9%. `COc1ccc(C(N)c2csc(NC(=O)Nc3cccc(C(F)(F)F)c3)n2)cc1` (centres undefined) showed an inhibition (viability loss, TRAIL sensitization) of 25.4%. With `COC(=O)c1ccc(NCc2cc(O)ccc2O)cc1` the inhibition (viability loss, TRAIL sensitization) was 55.3% (active). With `CC(=O)c1c(O)cc2n(c1=O)-c1ccc(Cl)cc1C2(C)C` the inhibition (viability loss, TRAIL sensitization) was 5.66%. In the case of `COc1ccc(/C=N/N=C/c2c[nH]c(=O)c(C#N)c2Nc2ccccc2)cc1`, the inhibition (viability loss, TRAIL sensitization) is reported as 19.4%. With `CC(=O)N1c2ccc(S(=O)(=O)N3CCCC(C(=O)NCc4ccc(Cl)cc4)C3)cc2CC1C` (centres undefined) the inhibition (viability loss, TRAIL sensitization) was 15.2%. `COc1ccccc1N1CCN(S(=O)(=O)c2ccc3c(c2)NC(=O)CS3)CC1` showed an inhibition (viability loss, TRAIL sensitization) of 8.43%. In the case of `CCCn1c(C)cc(C(=O)COC(=O)c2c(C)nn(-c3ccccc3)c2C)c1C`, the inhibition (viability loss, TRAIL sensitization) is reported as 1.44%. In the case of `c1ccc2[nH]c(-c3nc4ccccc4[nH]3)nc2c1`, the inhibition (viability loss, TRAIL sensitization) is reported as 69.4% (active). Molecule `O=C(Nc1n[nH]c(C(F)(F)F)n1)c1cccs1` has an inhibition (viability loss, TRAIL sensitization) of -2.07%. `COC(=O)c1ccc(OC(=O)c2cnccn2)cc1` gave an inhibition (viability loss, TRAIL sensitization) of 6.75%. Work on `Cc1nc2cc(S(=O)(=O)C(F)(F)F)ccc2s1` yielded an inhibition (viability loss, TRAIL sensitization) of 15.9%. `CCOc1ccc(CCNC(=O)COC(=O)CCS(=O)(=O)c2ccc(C)cc2)cc1OCC` gave an inhibition (viability loss, TRAIL sensitization) of 6.55%. `COc1ccc(C(C(=O)NC2CCCCC2)N(C(=O)c2snc(C(N)=O)c2N)c2ccccc2OC)cc1` (centres undefined) gave an inhibition (viability loss, TRAIL sensitization) of 1.04%. In the case of `CC(=O)N1Cc2cc(C(=O)NCc3cccc(F)c3)nc(-c3cccc(C4=CCCCC4)c3)c2[C@H]1CCO`, the inhibition (viability loss, TRAIL sensitization) is reported as 4.95%. For `C=CCOc1ccc(/C=C2\SC(=S)N(CCC(=O)O)C2=O)cc1`, the inhibition (viability loss, TRAIL sensitization) was 56.9% (active). `Cn1cc([N+](=O)[O-])c(C(=O)Nc2ccc3c(c2)OCCO3)n1` showed an inhibition (viability loss, TRAIL sensitization) of 23.6%. `NC(=O)COc1ccc(/C=N/NC(=O)C2CCCN2S(=O)(=O)c2ccc(Cl)cc2)cc1` (centres undefined) showed an inhibition (viability loss, TRAIL sensitization) of -8.47%. With `Cc1ccc(C(=O)Nc2ccn(C)n2)cc1` the inhibition (viability loss, TRAIL sensitization) was 14.4%. With `O=[N+]([O-])c1c(NCCO)cc(Sc2nc3ccccc3s2)c2nonc12` the inhibition (viability loss, TRAIL sensitization) was 20.4%. In the case of `CCN(CC)S(=O)(=O)c1ccc(N2CCOCC2)c(NC(=O)C2CSC3(C)CCC(=O)N23)c1` (centres undefined), the inhibition (viability loss, TRAIL sensitization) is reported as -1.07%. `COc1ccc(-n2nnnc2SCC(=O)c2ccc(OC)c(OC)c2)cc1` showed an inhibition (viability loss, TRAIL sensitization) of -16.3%. For `C#CCNc1ccc(C(=O)OCC)cc1`, the inhibition (viability loss, TRAIL sensitization) was 3.56%. For `O=C(NC1=CC(=O)c2ccccc2C1=O)c1ccccc1`, the inhibition (viability loss, TRAIL sensitization) was 94.6% (active). Work on `Cc1cccc(N(Cc2ccccc2)C(=O)c2cc(S(=O)(=O)N3CCOCC3)ccc2F)c1` yielded an inhibition (viability loss, TRAIL sensitization) of 19.9%. With `Cc1nc(Cl)c2oc3ccccc3c2n1` the inhibition (viability loss, TRAIL sensitization) was 69.6% (active). Molecule `Nc1nc(NC(=O)/C=C/c2ccccc2)nn1-c1ccccc1` has an inhibition (viability loss, TRAIL sensitization) of 15%. In the case of `CC(/C=C/C1(O)C(C)CC(=O)CC1(C)C)OC1OC(CO)C(O)C(O)C1O` (centres undefined), the inhibition (viability loss, TRAIL sensitization) is reported as 14.6%. Molecule `CCOC(=O)c1c(NC(=O)COC(=O)c2ccc(S(=O)(=O)C(F)F)cc2)sc(C(=O)N(C)C)c1C` has an inhibition (viability loss, TRAIL sensitization) of -18.3%. With `Fc1ccc(/C=N/Nc2nc(-c3cccnc3)nc3ccccc23)cc1` the inhibition (viability loss, TRAIL sensitization) was 50.2% (active). `Cc1csc(NC(=O)CSc2ccc(-c3ccc(F)cc3)nn2)n1` showed an inhibition (viability loss, TRAIL sensitization) of -13.9%. `COc1ccc(C(=O)CCC(=O)Nc2cccnc2)c(OC)c1` gave an inhibition (viability loss, TRAIL sensitization) of 7.09%. For `Cc1ccc2nc(-c3ccc(Br)cc3)cn2c1`, the inhibition (viability loss, TRAIL sensitization) was 67.2% (active). Molecule `C=CCn1cc(Cl)cc(C(=O)Nc2ccccc2)c1=O` has an inhibition (viability loss, TRAIL sensitization) of 6.15%. With `COc1ccc(Oc2c(Cl)cnn(-c3ccccc3)c2=O)cc1` the inhibition (viability loss, TRAIL sensitization) was 89.7% (active). For `Cc1cccc(-n2ncc(Cl)c(Cl)c2=O)c1`, the inhibition (viability loss, TRAIL sensitization) was 95.2% (active). `Cc1cccc(N2Cc3ccccc3C2=NC(=O)c2ccc(Cl)nc2)c1` gave an inhibition (viability loss, TRAIL sensitization) of 4.62%. With `CCOc1ccc2nc(N(CCCN(C)C)C(=O)c3ccc(C(=O)c4ccccc4)cc3)sc2c1` the inhibition (viability loss, TRAIL sensitization) was 84.6% (active). In the case of `Cc1ccc(C(=O)COC(=O)CCN2C(=O)C3C4CCC(C4)C3C2=O)cc1C` (centres undefined), the inhibition (viability loss, TRAIL sensitization) is reported as -8.78%. For `CCCNC(=O)c1cc(C2CCCCN2C(=O)OC)on1` (centres undefined), the inhibition (viability loss, TRAIL sensitization) was -21.1%. With `Cc1ccccc1C(OCCN(C)C)C1CCCCC1` (centres undefined) the inhibition (viability loss, TRAIL sensitization) was -0.767%. `O=C(O)c1cc(S(=O)(=O)N(Cc2ccccc2)c2ccccc2)ccc1Cl` gave an inhibition (viability loss, TRAIL sensitization) of -9.38%. In the case of `Cc1ccc2cccc(OCCCOc3ccccc3CO)c2n1`, the inhibition (viability loss, TRAIL sensitization) is reported as -4.7%. `Cc1ccc(-c2ccnc3[nH]n(-c4ccccc4)c(=O)c23)cc1` gave an inhibition (viability loss, TRAIL sensitization) of -11.3%. With `COC(C(=O)Nc1ccc(S(=O)(=O)Nc2ccc(C)c(C)c2)cc1)c1ccccc1` (centres undefined) the inhibition (viability loss, TRAIL sensitization) was 5.37%. With `COc1cc(C=NC2CCCCC2)ccc1O` the inhibition (viability loss, TRAIL sensitization) was -2.08%. Molecule `Cc1cc(C)n2nc(C(=O)OC(C)C(=O)c3cc(C)c(C)cc3C)nc2n1` (centres undefined) has an inhibition (viability loss, TRAIL sensitization) of -12.9%. `Cc1ccc(C(=O)NNC2=Nc3cc([N+](=O)[O-])ccc3OC2)cc1` showed an inhibition (viability loss, TRAIL sensitization) of -18%. Molecule `COC(=O)C1=C[C@@H](C(=O)OC)[C@@H]2C3=C(C(=O)[C@]2(C)NC(=O)c2ccccc2)[C@H](C)n2c(=O)n(C)c(=O)n2[C@@H]3C1` has an inhibition (viability loss, TRAIL sensitization) of -3.47%. Molecule `N#CCCC(C#N)(c1cccnc1)N1CCOCC1` (centres undefined) has an inhibition (viability loss, TRAIL sensitization) of -12.1%.
